An excerpt weighted towards active compounds, which were near 15% of everything screened.
12-LOX inh: Primary qHTS assay for inhibitors of human arachidonate 12S-lipoxygenase (ALOX12): Round 2; purified 12hLO, xylenol orange hydroperoxide absorbance; Polyunsaturated fatty acid lipoxygenase ALOX12 (Homo sapiens), P18054; Potency, µM (highest dose often 108 µM), usual class: inhibitors; 1.1% of 580,000 active
Target sequence (P18054 whole entry, looked up): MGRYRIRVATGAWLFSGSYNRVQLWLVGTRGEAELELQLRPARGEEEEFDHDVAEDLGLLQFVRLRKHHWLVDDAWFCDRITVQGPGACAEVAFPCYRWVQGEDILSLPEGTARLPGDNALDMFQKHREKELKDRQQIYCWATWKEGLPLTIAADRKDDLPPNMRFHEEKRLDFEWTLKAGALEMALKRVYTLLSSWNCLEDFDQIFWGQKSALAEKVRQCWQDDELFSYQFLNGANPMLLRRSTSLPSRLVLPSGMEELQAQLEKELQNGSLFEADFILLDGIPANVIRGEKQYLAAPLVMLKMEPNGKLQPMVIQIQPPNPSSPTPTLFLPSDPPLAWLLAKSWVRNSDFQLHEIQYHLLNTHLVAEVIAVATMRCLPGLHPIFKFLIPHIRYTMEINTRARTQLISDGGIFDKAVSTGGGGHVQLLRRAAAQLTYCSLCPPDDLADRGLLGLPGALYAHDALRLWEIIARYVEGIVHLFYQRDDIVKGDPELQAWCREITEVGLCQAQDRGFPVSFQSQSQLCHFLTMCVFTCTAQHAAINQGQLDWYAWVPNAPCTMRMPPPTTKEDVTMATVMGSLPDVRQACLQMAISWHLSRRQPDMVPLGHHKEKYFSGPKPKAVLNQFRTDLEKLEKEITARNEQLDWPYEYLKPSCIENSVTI
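Purified human 12hLO at 150 nM in 25 mM Hepes, 0.01% Triton X-100, pH 7.0, preincubated 15 min at room temperature with compound. Reaction started with 40 uM arachidonic acid, 30 min at room temperature. Hydroperoxide measured by Fe-xylenol orange, 573/405 nm absorbance ratio.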
VP16 counter: VP16 counterscreen qHTS for inhibitors of ROR gamma transcriptional activity; Drosophila S2 Gal4-VP16 UAS-luciferase, luminescence, 20 h; Potency, µM (highest dose often 53.6 µM), most hits filed as inhibitors; 3.5% of 310,000 active;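 further: Gal4-VP16 expression switched on by copper sulfate through the metallothionein promoter; nearly all actives have a fitted effect of over 50% in size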
DT40 TDP1 CPT: qHTS for Inhibitors of human tyrosyl-DNA phosphodiesterase 1 (TDP1): qHTS in cells in presence of CPT; Potency, µM (doses to about 46.2 µM), actives largely listed as inhibitors; chicken DT40 Tdp1-/-;hTDP1 cells + 20 nM CPT, ATP luminescence, 48 h; 12% of 420,000 active; further: nearly all actives have a fitted effect of over 55% in size
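Chicken DT40 Tdp1-/- cells complemented with human TDP1, 400 cells/well, exposed to compounds plus 20 nM camptothecin for at least 48 h at 37 C; viability read as ATP content by CellTiter-Glo luminescence.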
RORgamma inh: qHTS for inhibitors of ROR gamma transcriptional activity. Nuclear receptor ROR-gamma (Mus musculus), P51450. Drosophila S2 Gal4-RORgamma UAS-luciferase reporter, 20 h. Potency, µM (top dose mostly 53.6 µM), most hits filed as inhibitors. 5.4% of 310,000 active; further: nearly all actives have a fitted effect of over 60% in size
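A Gal4/UAS one-hybrid system in insect cells: metallothionein-promoter Gal4–ROR gamma fusion plus Photinus luciferase reporter. Copper sulfate 700 uM final, 20 hr ambient incubation, luminescent detection after 10 min with reagent.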
ELG1 DNA repair: qHTS screen for small molecules that inhibit ELG1-dependent DNA repair in human embryonic kidney (HEK293T) cells expressing luciferase-tagged ELG1. HEK293T ELG1-luciferase reporter, luminescence, 16 h; DNA damage induced by 5-fluorouridine. Potency, µM (doses to about 46.1 µM), most hits filed as inhibitors. 2.3% of 330,000 active; further: nearly all actives have a fitted effect of over 55% in size
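Reporter activity after DNA damage by 5-fluorouridine is monitored. Compound-treated cells incubate 16 hr at 37 °C, then ONE-Glo is added for 30 min before luminescence reading.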
DT40 TDP1 no CPT: qHTS for Inhibitors of human tyrosyl-DNA phosphodiesterase 1 (TDP1): qHTS in cells in absence of CPT; DT40 Tdp1-/- hTDP1 cells, no CPT, ATP luminescence, 48 h; Potency, µM (doses to about 46.2 µM), actives largely listed as inhibitors; 15% of 420,000 active; AID 686978, 2013; further: nearly all actives have a fitted effect of over 55% in size
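Stably hTDP1-transfected Tdp1-null chicken DT40 cells were treated with library compounds minus camptothecin and grown for at least 48 hr at 37 °C, after which cellular ATP was quantified by luminescence.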
A number is an active result. The call rests on the fitted dose curve; in most records, active means well fitted curve in the direction sought with a large enough effect; inconclusive means small, poorly fitted or top-dose-only effect, or another doubt; inactive means no such curve, though single readings can be large; an effect the other way counts as inactive or inconclusive.

What do the screens show for `Cc1cc(C)nc(-n2nc(C)c3c2N(Cc2ccccc2)C(=O)CC3c2ccc(Cl)cc2)n1` (stereo not drawn)?
12-LOX inh: inactive; DT40 TDP1 CPT: 16µM; DT40 TDP1 no CPT: inconclusive

How did CCOC(=O)c1ccc(NC(=O)CCn2nnc3ccccc32)cc1 do in these assays?
12-LOX inh: inactive; VP16 counter: inactive; DT40 TDP1 CPT: inactive; RORgamma inh: inactive; ELG1 DNA repair: inactive; DT40 TDP1 no CPT: inactive

What do the screens show for `Cc1cc(C)cc(Cn2ncc(Cl)c(Cl)c2=O)c1`?
12-LOX inh: inactive; VP16 counter: 11µM; DT40 TDP1 CPT: 8.2µM; RORgamma inh: inconclusive; ELG1 DNA repair: inconclusive; DT40 TDP1 no CPT: 12µM

Results for S=C1NC2=C(CCCC2=C2SCCCS2)C(c2ccccc2)N1 (stereo not drawn) ?
12-LOX inh: 14µM; VP16 counter: 7.9µM; DT40 TDP1 CPT: inconclusive; RORgamma inh: inconclusive; ELG1 DNA repair: inactive; DT40 TDP1 no CPT: inconclusive

What do the screens show for `O=C(NC1CC1)c1ccc(NC(=O)c2cc(-c3ccco3)nc3ccccc23)cc1`?
12-LOX inh: 10µM

Results for CC1CCN(C(C)CNC(=O)Cc2coc(-c3ccccc3)n2)CC1 (stereo not drawn) ?
12-LOX inh: inactive

Results for COc1cc2c(cc1OC)CN(C(=O)CCOc1ccccc1C)CC2 ?
12-LOX inh: inactive; VP16 counter: inactive; DT40 TDP1 CPT: inconclusive; RORgamma inh: inactive; ELG1 DNA repair: inconclusive; DT40 TDP1 no CPT: 21µM

How did Cc1cccnc1C(c1ccc(F)cc1)N(C)C(=O)C1CCN(CCOc2ccc(Cl)cc2Cl)CC1 (stereo not drawn) do in these assays?
12-LOX inh: inconclusive; DT40 TDP1 CPT: 26µM; DT40 TDP1 no CPT: 21µM

How did CC(C)C(=O)NCC(c1ccc2c(c1)OCO2)N1CCN(c2ccccc2)CC1 (stereo not drawn) do in these assays?
12-LOX inh: inactive; DT40 TDP1 CPT: inactive; DT40 TDP1 no CPT: inactive

What do the screens show for `CSc1nc2nc3c(cc2c(=O)n1-c1ccccc1)COC(C)(C)C3`?
12-LOX inh: inactive; VP16 counter: inactive; DT40 TDP1 CPT: inactive; RORgamma inh: inactive; ELG1 DNA repair: inactive; DT40 TDP1 no CPT: inconclusive

How did CCn1c(CN2CCN(c3cccc(Cl)c3)CC2)nc2c1c(=O)[nH]c(=O)n2C do in these assays?
12-LOX inh: inactive; DT40 TDP1 CPT: inconclusive; DT40 TDP1 no CPT: 18.4µM

Results for Cc1cc(C(=O)N(C)Cc2c(F)cccc2Cl)c2ccccc2n1 ?
12-LOX inh: inactive; VP16 counter: inconclusive; DT40 TDP1 CPT: inconclusive; RORgamma inh: inactive; ELG1 DNA repair: inactive; DT40 TDP1 no CPT: inconclusive

What do the screens show for `Cc1cc(C)nc(NC(=O)CSc2nccc(C)n2)n1`?
12-LOX inh: inactive; VP16 counter: inactive; DT40 TDP1 CPT: inactive; RORgamma inh: inactive; ELG1 DNA repair: inactive; DT40 TDP1 no CPT: inactive

What do the screens show for `Cc1ccc(N=C2C(=S)N(c3ccc(C)cc3)C(=N)N2/N=C/c2ccc(Cl)cc2)cc1`?
12-LOX inh: inactive; VP16 counter: 3.2µM; DT40 TDP1 CPT: 26µM; RORgamma inh: 2.5µM; ELG1 DNA repair: inconclusive; DT40 TDP1 no CPT: 26µM

What do the screens show for `CCOc1ccc(-n2cc(C(=O)NC(C)C)c3cc(OC)c(OC)cc3c2=O)cc1`?
12-LOX inh: inactive; VP16 counter: inactive; DT40 TDP1 CPT: inconclusive; RORgamma inh: inactive; ELG1 DNA repair: inconclusive; DT40 TDP1 no CPT: 26µM

Results for COc1ccc(C2NC(=O)C(C#N)=C(S)N2c2ccccc2)cc1OC (stereo not drawn) ?
12-LOX inh: inconclusive; VP16 counter: inconclusive; DT40 TDP1 CPT: inactive; RORgamma inh: inconclusive; ELG1 DNA repair: inactive; DT40 TDP1 no CPT: inconclusive

How did O=C(Nc1cccc(NC(=O)c2cccs2)c1)c1ccc([N+](=O)[O-])o1 do in these assays?
12-LOX inh: inactive; VP16 counter: inconclusive; DT40 TDP1 CPT: 3.3µM; RORgamma inh: inactive; ELG1 DNA repair: 16µM; DT40 TDP1 no CPT: 3.7µM

Results for CC(=O)N1CC2(Cc3ccccc31)CN(C(=O)c1ccc(F)cc1)C2 ?
12-LOX inh: inactive

What do the screens show for `Cc1c(C(=O)CSc2nnc(C3CC3)n2C)sc2ccccc12`?
12-LOX inh: inactive

How did Cc1nc2cc(-c3cccc(F)c3)nn2c(C)c1CCC(=O)NC(C)c1ccc2c(c1)OCCO2 (stereo not drawn) do in these assays?
12-LOX inh: inactive; VP16 counter: inactive; DT40 TDP1 CPT: 16µM; RORgamma inh: inconclusive; ELG1 DNA repair: inconclusive; DT40 TDP1 no CPT: inconclusive

Results for Cc1ccc(C(C)C)c(OCC(=O)Nc2ccc3c(c2)nc(CCn2nc(C)cc2C)n3C)c1 ?
12-LOX inh: inactive

What do the screens show for `O=C(Nc1cccc(Cl)c1)N(Cc1nc2ccccc2c(=O)[nH]1)Cc1cccs1`?
12-LOX inh: inactive; VP16 counter: inactive; DT40 TDP1 CPT: 23µM; RORgamma inh: inconclusive; ELG1 DNA repair: inconclusive; DT40 TDP1 no CPT: 23µM

Results for CCCCCCCC1CC(/C(C)=N/NC(N)=O)OC1=O (stereo not drawn) ?
12-LOX inh: inactive; VP16 counter: inactive; DT40 TDP1 CPT: 18µM; RORgamma inh: inactive; ELG1 DNA repair: inactive; DT40 TDP1 no CPT: inconclusive

What do the screens show for `O=C(Nc1cccc(-c2nc3ccccc3s2)c1)c1cccs1`?
12-LOX inh: inactive; VP16 counter: inconclusive; DT40 TDP1 CPT: inconclusive; RORgamma inh: inactive; ELG1 DNA repair: inconclusive; DT40 TDP1 no CPT: inconclusive

How did Cc1[nH]c2ccccc2c1C1c2ccccc2C(=O)N1CCc1ccccc1 (stereo not drawn) do in these assays?
12-LOX inh: inactive

Results for COc1cc(C(=O)Nc2ccccc2N2CCCCC2)cc(OC)c1OC ?
12-LOX inh: inactive; VP16 counter: inactive; DT40 TDP1 CPT: inconclusive; RORgamma inh: inactive; ELG1 DNA repair: 20.6µM; DT40 TDP1 no CPT: 20.6µM

What do the screens show for `CCOc1cccc(-c2nnc3n2N=C(c2cc(OC)ccc2OC)CS3)c1`?
12-LOX inh: inactive; VP16 counter: inactive; DT40 TDP1 CPT: inconclusive; RORgamma inh: inconclusive; ELG1 DNA repair: 5.2µM; DT40 TDP1 no CPT: 8.2µM

How did CCn1cc(C(=O)Nc2ccc(OC)c(S(=O)(=O)N3CCCCC3)c2)c(=O)c2ccc(C)nc21 do in these assays?
12-LOX inh: inconclusive; VP16 counter: inactive; DT40 TDP1 CPT: inconclusive; RORgamma inh: inactive; ELG1 DNA repair: inactive; DT40 TDP1 no CPT: 23µM

What do the screens show for `COc1cc(C2NC(=O)C(C#N)=C(S)N2c2ccccc2)ccc1OC(C)C` (stereo not drawn)?
12-LOX inh: 14µM; VP16 counter: inconclusive; DT40 TDP1 CPT: inconclusive; RORgamma inh: 10µM; ELG1 DNA repair: inactive; DT40 TDP1 no CPT: inconclusive

What do the screens show for `COc1cc(NC(=O)CCSc2nc(-c3ccco3)cc(C(F)(F)F)n2)cc(OC)c1OC`?
12-LOX inh: inactive

Results for Cc1cc(C)c(S(=O)(=O)N2CCCC(C(=O)NCc3cccnc3)C2)c(C)c1 (stereo not drawn) ?
12-LOX inh: inactive; VP16 counter: inconclusive; DT40 TDP1 CPT: 16µM; RORgamma inh: inconclusive; ELG1 DNA repair: inconclusive; DT40 TDP1 no CPT: 21µM

How did O=[S+]1([O-])NCC2(CCN(Cc3ccccc3)CC2)Nc2ccccc21 do in these assays?
12-LOX inh: inactive

Compound activity (PubChem)
